Where “and” joins values, the source holds several entries; their conditions need not be identical. Equal entries are not always repeated. Hit rate of the full screen: of about 5,500 compounds, about 2,000 (36%) were called active. Not shown: some 18% with an inconclusive outcome. No stated cut-off is given here; in the data, active means normalized growth mostly below about 0.91 (no sharp cut-off); inconclusive means no clear call, values can overlap the other calls; inactive means mostly above about 0.92. This is one part of the list.
Experiment: chemical genetic growth profiling, strain panel (AID 1159580);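 further: tested at 20 µM; growth read once vehicle control cultures reached saturation at 30 °C; 1 = growth at the plate median or of vehicle wells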
Conditions: S. cerevisiae deletion strains, growth OD

Measured: normalized growth

CC(C)c1ccc2c(c1O)CC[C@H]1C3=C(CC[C@]21C)C(=O)OC3
0.661 (active) and 0.918 (inactive): locus YHR030C, strain SLT2, stronger effect = lower value
active: locus YAL013W, strain DEP1, stronger effect = lower value 0.847 | locus YDL074C, strain BRE1, stronger effect = lower value 0.617 | locus YDL134C, strain PPH21, stronger effect = lower value 0.8 | locus YDL192W, strain arf1, stronger effect = lower value 0.898 | locus YDR137W, strain rgp1, stronger effect = lower value 0.825 | locus YDR162C, strain NBP2, stronger effect = lower value 0.81 | locus YDR318W, strain mcm21, stronger effect = lower value 0.886 | locus YDR392W, strain spt3, stronger effect = lower value 0.542 | locus YDR502C, strain sam2, stronger effect = lower value 0.913 | locus YEL061C, strain CIN8, stronger effect = lower value 0.772 | locus YER155C, strain BEM2 (second series), stronger effect = lower value 0.807 | locus YER155C, strain BEM2, stronger effect = lower value 0.846 | locus YER167W, strain BCK2, stronger effect = lower value 0.781 | locus YGL086W, strain mad1, stronger effect = lower value 0.867 | locus YGL248W, strain PDE1, stronger effect = lower value 0.754 | locus YGR078C, strain PAC10, stronger effect = lower value 0.718 | locus YHR129C, strain ARP1, stronger effect = lower value 0.798 | locus YHR142W, strain chs7, stronger effect = lower value 0.867 | locus YIL066C, strain RNR3, stronger effect = lower value 0.601 | locus YJL129C, strain trk1, stronger effect = lower value 0.856 | locus YJL187C, strain SWE1 (second series), stronger effect = lower value 0.86
inactive: locus YAL021C, strain ccr4, stronger effect = lower value 0.999 | locus YAL026C, strain drs2, stronger effect = lower value 0.946 | locus YAL030W, strain snc1, stronger effect = lower value 0.969 | locus YBL061C, strain skt5, stronger effect = lower value 0.962 | locus YBR009C, strain hhf1, stronger effect = lower value 0.96 | locus YBR021W, strain FUR4, stronger effect = lower value 0.903 | locus YBR023C, strain chs3, stronger effect = lower value 0.957 | locus YBR171W, strain sec66, stronger effect = lower value 0.935 | locus YBR229C, strain ROT2, stronger effect = lower value 0.97 | locus YBR231C, strain swc5, stronger effect = lower value 0.957 | locus YBR279W, strain paf1, stronger effect = lower value 0.979 | locus YCL011C, strain gbp2, stronger effect = lower value 0.933 | locus YCL016C, strain dcc1, stronger effect = lower value 0.973 | locus YCL029C, strain bik1, stronger effect = lower value 0.912 | locus YCL061C, strain MRC1, stronger effect = lower value 0.925 | locus YCL069W, strain vba3, stronger effect = lower value 0.95 | locus YCR088W, strain abp1, stronger effect = lower value 0.933 | locus YDL005C, strain med2, stronger effect = lower value 0.961 | locus YDL035C, strain GPR1, stronger effect = lower value 0.943 | locus YDL040C, strain nat1, stronger effect = lower value 0.965 | locus YDL101C, strain DUN1, stronger effect = lower value 0.943 | locus YDL185W, strain tfp1, stronger effect = lower value 0.988 | locus YDR001C, strain nth1, stronger effect = lower value 0.935 | locus YDR069C, strain doa4, stronger effect = lower value 0.996 | locus YDR101C, strain arx1, stronger effect = lower value 0.968 | locus YDR150W, strain NUM1, stronger effect = lower value 0.959 | locus YDR159W, strain sac3, stronger effect = lower value 1 | locus YDR195W, strain ref2 1.01 | locus YDR297W, strain sur2, stronger effect = lower value 0.966 | locus YDR334W, strain swr1, stronger effect = lower value 0.956 | locus YDR335W, strain msn5, stronger effect = lower value 0.973 | locus YDR388W, stronger effect = lower value 0.99 | locus YEL003W, strain gim4, stronger effect = lower value 0.936 | locus YEL037C, strain rad23, stronger effect = lower value 0.941 | locus YEL061C, strain CIN8 (second series), stronger effect = lower value 0.939 | locus YER015W, strain faa2, stronger effect = lower value 0.961 | locus YER016W, strain bim1, stronger effect = lower value 0.976 | locus YER110C, stronger effect = lower value 0.943 | locus YER111C, strain swi4, stronger effect = lower value 0.946 | locus YFR010W, strain ubp6, stronger effect = lower value 0.952 | locus YGL078C, strain dbp3, stronger effect = lower value 0.962 | locus YGL167C, strain pmr1, stronger effect = lower value 0.967 | locus YGL173C, strain kem1, stronger effect = lower value 0.971 | locus YGL227W, strain vid30, stronger effect = lower value 0.945 | locus YGL240W, strain doc1, stronger effect = lower value 0.953 | locus YGL253W, strain hxk2, stronger effect = lower value 0.987 | locus YGR135W, strain pre9, stronger effect = lower value 0.953 | locus YGR252W, strain gcn5, stronger effect = lower value 0.916 | locus YHR013C, strain ard1, stronger effect = lower value 1.02 | locus YHR027C, strain rpn1, stronger effect = lower value 0.994 | locus YHR079C, strain IRE1 (second series), stronger effect = lower value 0.959 | locus YHR079C, strain IRE1, stronger effect = lower value 0.927 | locus YHR094C, strain hxt1, stronger effect = lower value 0.971 | locus YHR200W, strain rpn10, stronger effect = lower value 0.957 | locus YIL073C, strain SPO22, stronger effect = lower value 0.844 | locus YIL125W, strain kgd1, stronger effect = lower value 0.954 | locus YIR030C, strain dcg1, stronger effect = lower value 0.965 | locus YJL092W, strain hpr5, stronger effect = lower value 0.941 | locus YJL095W, strain BCK1 (second series), stronger effect = lower value 0.97 | locus YJL115W, strain asf1, stronger effect = lower value 0.956 | locus YJL134W, strain LCB3, stronger effect = lower value 0.975 | locus YJL154C, strain vps35, stronger effect = lower value 0.95 | locus YJL164C, strain tpk1, stronger effect = lower value 0.953 | locus YJL166W, strain qcr8, stronger effect = lower value 0.987 | locus YJL168C, strain set2, stronger effect = lower value 0.989
0.646 (active) and 0.956 (inactive): locus YJL095W, strain BCK1, stronger effect = lower value

— PubChem BioAssay AID1159580 (chemical genetic matrix, 2015)
